Molecules are shown by their SMILES. Calls of active or inactive are those of the source. How the source made its calls: active means hit-call score of the fitted dose curve at least 0.9, where 1 is the maximum; inactive means score below 0.9.

Read-out in assay [1]: Epidermal growth factor receptor (EGFR), EGFR (gene 1956)
In words: BSK_hDFCGF_EGFR: BioMAP Diversity Plus: hDFCGF Assay for Epidermal growth factor receptor (EGFR) Biomarker Activity (AID 2283057). The following applies: primary human foreskin fibroblasts; actives raise or lower the signal. An outline of the steps:
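EGFR levels by ELISA in human dermal fibroblast cultures, 24 h post-treatment, fitted bidirectionally versus DMSO. Parallel wells stained with sulforhodamine B to detect overt cytotoxicity.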

Read-out in assay [2]: Interleukin-8 (IL8), CXCL8 (gene 3576)
In words: BSK_hDFCGF_IL8: BioMAP Diversity Plus: hDFCGF Assay for Interleukin-8 (IL8) Biomarker Activity (AID 2283058). The following applies: primary human foreskin fibroblasts; actives raise or lower the signal. An outline of the steps: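 Primary human foreskin fibroblasts (hDFCGF system) dosed with chemical; IL-8 measured by ELISA 24 hours later. Bidirectional curve fitting relative to DMSO baseline; cytotoxicity tracked in parallel cultures by SRB total protein staining.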

A short description of assay [3]: BSK_hDFCGF_Proliferation: Cell Proliferation Assessment in the BioMAP Diversity Plus: hDFCGF Assay (AID 2283059).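 Further: curves fitted for both rise and fall of signal versus DMSO baseline.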 The following applies: primary human foreskin fibroblasts. An outline of the steps:
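Sub-confluent human foreskin fibroblast cultures receive test chemical […]. Relative cell number is quantified by sulforhodamine B staining (0.1%, after 10% TCA fixation) at 560 nm, with bidirectional fitting referenced to DMSO.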

Read-out in assay [4]: Macrophage colony-stimulating factor (MCSF), CSF1 (gene 1435)
Put plainly: BSK_hDFCGF_MCSF: BioMAP Diversity Plus: hDFCGF Assay for Macrophage colony-stimulating factor (MCSF) Biomarker Activity (AID 2283060). The following applies: primary human foreskin fibroblasts; actives raise or lower the signal. An outline of the steps: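 Human foreskin fibroblast primary cultures; M-CSF measured by ELISA 24 hours after chemical dosing. Bidirectional fitting relative to DMSO, with overt cytotoxicity tracked by parallel SRB total-protein staining (0.1% SRB, 10% TCA fixation, 560 nm).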

The nature of assay [5]: BSK_hDFCGF_SRB: Viability Assessment in the BioMAP Diversity Plus: hDFCGF Assay (AID 2283061).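 Further: cells exposed to compound for 24 h before the read.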 As to conditions: primary human foreskin fibroblasts. A digest of the protocol: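 Human foreskin fibroblasts in 96-well plates were treated 24 h. Total protein was measured by 0.1% SRB staining after 10% TCA fixation, read at 560 nm. Data were fitted bidirectionally against DMSO.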

Read-out in assay [6]: TIMP metallopeptidase inhibitor 1 (TIMP1), TIMP1 (gene 7076)
In words: BSK_hDFCGF_TIMP1: BioMAP Diversity Plus: hDFCGF Assay for TIMP metallopeptidase inhibitor 1 (TIMP1) Biomarker Activity (AID 2283062). As to conditions: primary human foreskin fibroblasts; actives raise or lower the signal. An outline of the steps: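 Human foreskin fibroblast primary cultures dosed for 24 h; secreted/surface TIMP-1 quantified by ELISA. Bidirectional curve fitting against DMSO baseline; cytotoxicity tracked in parallel cultures by SRB total-protein staining.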

Read-out in assay [7]: Monokine induced gamma interferon (MIG), CXCL9 (gene 4283)
In words: BSK_hDFCGF_MIG: BioMAP Diversity Plus: hDFCGF Assay for Monokine induced gamma interferon (MIG) Biomarker Activity (AID 2283063). As to conditions: primary human foreskin fibroblasts; actives raise or lower the signal. An outline of the steps: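 MIG/CXCL9 measured by ELISA 24 h after dosing primary human skin fibroblasts. Activity fitted in both directions against DMSO controls. Cytotoxicity was checked in parallel cultures by SRB staining read at 560 nm.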

Read-out in assay [8]: Matrix Metallopeptidase 1 (MMP1), MMP1 (gene 4312)
In words: BSK_hDFCGF_MMP1: BioMAP Diversity Plus: hDFCGF Assay for Matrix Metallopeptidase 1 (MMP1) Biomarker Activity (AID 2283064). The following applies: primary human foreskin fibroblasts; actives raise or lower the signal. A digest of the protocol:
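ELISA read-out of MMP1 from human foreskin fibroblasts (primary skin cells), 24 h post-dose. Gain or loss of signal was fitted bidirectionally versus DMSO negative control; cytotoxicity was checked by SRB in parallel cultures.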

Read-out in assay [9]: Plasminogen activator inhibitor-1 (PAI1), SERPINE1 (gene 5054)
In words: BSK_hDFCGF_PAI1: BioMAP Diversity Plus: hDFCGF Assay for Plasminogen activator inhibitor-1 (PAI1) Biomarker Activity (AID 2283066). As to conditions: primary human foreskin fibroblasts; actives raise or lower the signal. A digest of the protocol: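 PAI-1 levels in human dermal foreskin fibroblasts were quantified by ELISA 24 h after dosing, with gain or loss analysed against DMSO. Overt cytotoxicity was checked by sulforhodamine B total-protein staining in parallel cultures.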

Read-out in assay [10]: Intercellular Adhesion Molecule 1 (ICAM1), ICAM1 (gene 3383)
Put plainly: BSK_KF3CT_ICAM1: BioMAP Diversity Plus: KF3CT Assay for Intercellular Adhesion Molecule 1 (ICAM1) Biomarker Activity (AID 2283067). As to conditions: primary human keratinocytes with fibroblasts; actives raise or lower the signal. A digest of the protocol: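 Human keratinocyte–foreskin fibroblast co-culture was treated for 24 h. Cell-surface ICAM-1 was quantified by ELISA, fitted bidirectionally relative to DMSO. Cytotoxicity was checked in parallel cultures by SRB total-protein staining.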

Read-out in assay [11]: Interferon-gamma inducible Protein 10 (IP10), CXCL10 (gene 3627)
Put plainly: BSK_KF3CT_IP10: BioMAP Diversity Plus: KF3CT Assay for Interferon-gamma inducible Protein 10 (IP10) Biomarker Activity (AID 2283068). As to conditions: primary human keratinocytes with fibroblasts; actives raise or lower the signal. A digest of the protocol: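 ELISA read-out of IP-10 after 24 h chemical dosing of human skin primary co-culture (keratinocytes, foreskin fibroblasts). Gain or loss of signal relative to DMSO, bidirectional curve fit.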

Assay [12] is described as follows: BSK_KF3CT_SRB: Viability Assessment in the BioMAP Diversity Plus: KF3CT Assay (AID 2283069).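 Further: read 24 h after compound addition.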 As to conditions: primary human keratinocytes with fibroblasts. An outline of the steps:
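SRB read-out at 560 nm (0.1% stain, TCA-fixed cells) gauges overt cytotoxicity in a human skin keratinocyte–fibroblast co-culture 24 h post-dosing. Signal change was fitted bidirectionally relative to DMSO control.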

Read-out in assay [13]: Interleukin-1 alpha (IL1a), IL1A (gene 3552)
In words: BSK_KF3CT_IL1a: BioMAP Diversity Plus: KF3CT Assay for Interleukin-1 alpha (IL1a) Biomarker Activity (AID 2283070). The following applies: primary human keratinocytes with fibroblasts; actives raise or lower the signal. A digest of the protocol: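 Primary skin co-culture (keratinocytes, foreskin fibroblasts), 24 h exposure; ELISA for IL-1a; bidirectional curve fit vs DMSO.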

Read-out in assay [14]: Transforming growth factor beta 1 (TGFb1), TGFB1 (gene 7040)
Put plainly: BSK_KF3CT_TGFb1: BioMAP Diversity Plus: KF3CT Assay for Transforming growth factor beta 1 (TGFb1) Biomarker Activity (AID 2283072). As to conditions: primary human keratinocytes with fibroblasts; actives raise or lower the signal. A digest of the protocol:
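ELISA quantifies TGF-b1 at 24 h post-dose in a primary human skin co-culture of keratinocytes and fibroblasts, with gain or loss judged against DMSO. Parallel SRB total-protein staining flags overt cytotoxicity.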

Read-out in assay [15]: C-C motif chemokine 2 (Homo sapiens) (UniProt P13500)
In words: BSK_KF3CT_MCP1: BioMAP Diversity Plus: KF3CT Assay for Monocyte Chemoattractant Protein 1 (MCP1/CCL2) Biomarker Activity (AID 2283073). As to conditions: primary human keratinocytes with fibroblasts; actives raise or lower the signal. A digest of the protocol:
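Human keratinocyte–foreskin fibroblast co-culture; MCP-1 measured by ELISA 24 h after dosing. Bidirectional fit vs DMSO; cytotoxicity tracked by SRB total protein in parallel cultures.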

Read-out in assay [16]: Matrix Metallopeptidase 9 (MMP9), MMP9 (gene 4318)
In words: BSK_KF3CT_MMP9: BioMAP Diversity Plus: KF3CT Assay for Matrix Metallopeptidase 9 (MMP9) Biomarker Activity (AID 2283074).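 On AC50: MMP9 protein level quantified by ELISA in the co-culture.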 As to conditions: primary human keratinocytes with fibroblasts; actives raise or lower the signal. A digest of the protocol:
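ELISA read-out of MMP-9 at 24 h post-dosing in a co-culture of human skin keratinocytes and foreskin fibroblasts. Gain or loss of signal was fitted in both directions against DMSO.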

Read-out in assay [17]: urokinase plasminogen activator (uPA), PLAU (gene 5328)
In words: BSK_KF3CT_uPA: BioMAP Diversity Plus: KF3CT Assay for urokinase plasminogen activator (uPA) Biomarker Activity (AID 2283075). The following applies: primary human keratinocytes with fibroblasts; actives raise or lower the signal. An outline of the steps:
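Skin co-culture (keratinocytes + foreskin fibroblasts), human primary; 24 h post-dose; uPA by ELISA; gain/loss fit vs DMSO baseline.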

Read-out in assay [18]: CD40, CD40 (gene 958)
Put plainly: BSK_LPS_CD40: BioMAP Diversity Plus: LPS Assay for CD40 Biomarker Activity (AID 2283076). As to conditions: primary human HUVEC with PBMC; actives raise or lower the signal. A digest of the protocol:
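HUVEC plus PBMC co-culture stimulated with LPS; CD40 quantified by ELISA 24 h after compound dosing. Fitting was bidirectional relative to DMSO. SRB staining of parallel cultures flagged overt cytotoxicity.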

Read-out in assay [19]: Vascular cell adhesion molecule 1 (VCAM1), VCAM1 (gene 7412)
Put plainly: BSK_hDFCGF_VCAM1: BioMAP Diversity Plus: hDFCGF Assay for Vascular cell adhesion molecule 1 (VCAM1) Biomarker Activity (AID 2283065). The following applies: primary human foreskin fibroblasts; actives raise or lower the signal. A digest of the protocol:
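Human foreskin fibroblast primary cells dosed with chemical, VCAM-1 measured by ELISA at 24 h. Bidirectional curve fitting relative to DMSO as negative control/baseline.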

Read-out in assay [20]: TIMP metallopeptidase inhibitor 2 (TIMP2), TIMP2 (gene 7077)
In words: BSK_KF3CT_TIMP2: BioMAP Diversity Plus: KF3CT Assay for TIMP metallopeptidase inhibitor 2 (TIMP2) Biomarker Activity (AID 2283071). The following applies: primary human keratinocytes with fibroblasts; actives raise or lower the signal. An outline of the steps:
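TIMP-2 measured by ELISA at 24 h in human keratinocyte/fibroblast primary co-cultures exposed to chemicals. Both increases and decreases were fitted against DMSO. Parallel cultures were stained with SRB for total protein as an overt-cytotoxicity check.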

In the case of `CC(C)c1cccc(C(C)C)c1`, the outcome in assay [1], in assay [2], in [3], in assay [4], in [5] and in assay [6] was inactive. For the same molecule, the outcome in assay [7], in assay [8], in assay [9], in [10], in [11] and in assay [12] was inactive. Besides, the result in [13], in assay [14], in [15], in [16], in [17] and in assay [18] was inactive.

As to `CC(=O)O`, the result in assay [1], in assay [2], in [4], in [6], in assay [7] and in assay [8] was inactive. Moreover, the outcome in [19], in assay [9], in [10], in [11], in [12] and in assay [13] was inactive. The outcome in [20], in assay [14], in [15], in assay [16], in assay [17] and in [18] was inactive. Besides, in assay [3], the AC50 was 31.2 µM (active).

As for `CCCCCCCCCCCCCCOS(=O)(=O)O`, the concentration at half-maximal activity (AC50) was 12.2 µM (active) in assay [1]; 12.4 µM (active) in assay [2]; 5.36 µM (active) in [3]; 9.53 µM (active) in [4]; 10.1 µM (active) in assay [5]; 9.76 µM (active) in [6]. Further, the AC50 in assay [7] is 7.52 µM (active); in assay [8], 5.54 µM (active); in assay [9], 9.05 µM (active); in assay [10], 16.2 µM (active); in assay [11] it was 8.99 µM (active); in assay [12], 8 µM (active). Also, the AC50 in [13] was 10.3 µM (active); in assay [14], 5.78 µM (active); in assay [15], 8.92 µM (active); in [16], 8.96 µM (active); in [17], 9.42 µM (active). For the same molecule, the result in [18] was inactive.

As to `CCc1cc(C2=C(C(=O)O)N(c3ccccc3C(F)(F)F)S(=O)(=O)c3ccccc32)cc2c1OCO2`, the result in assay [1], in assay [2], in assay [4], in assay [5], in assay [6] and in assay [7] was inactive. Moreover, the outcome in assay [9], in assay [10], in [11], in [12], in assay [13] and in assay [14] was inactive. Moreover, the result in assay [15], in assay [16], in assay [17] and in assay [18] was inactive. Further, the concentration at half-maximal activity (AC50) in assay [3] is 15.5 µM (active); in [8], 19.8 µM (active).

The AC50 is the midpoint of the concentration-response curve, whichever way the signal moves.

Values taken from PubChem BioAssay (EPA / NIEHS).
